Entries with a potency or affinity are not part of this list. Activity calls are given as the source filed them. How the calls were made is not given here.
Target: KSHV LANA C-terminal domain (residues 932-1162) binding to LBS DNA (UniProt O40947)
Experiment: inhibitors of C-LANA binding to LBS DNA, dose response, biochemical, fluorescence polarization, cherry-picked samples (AID 504725)
Settings: MBP-C-LANA / FAM-LBS DNA fluorescence polarization; series mostly up to 35 µM; activity change, negative = inhibition: at the top concentration

| Structure (SMILES) | activity change, negative = inhibition |
| --- | --- |
| O=c1[nH]c(=O)n(C2CCCCC2)c(O)c1C=Nc1ccc(N2CCOCC2)cc1 | -1.79% (inactive) |
| COC(=O)C1=C(c2ccc(OC(F)(F)F)cc2)C[C@@H]2CC[C@H]1N2C(=O)NC1CCCCC1 | -1.08% (inactive) |
| CCCCc1ccc(C(=O)O)nc1 | -11.9% (inactive) |
| CC(C)CC(=O)Nc1ccc(S(=O)(=O)N2CC3CC(C2)c2cccc(=O)n2C3)cc1 (stereo not drawn) | -0.361% (inactive) |
| CCOC(=O)c1c(/N=C/c2c(O)n(-c3cccc(C)c3)c(=O)[nH]c2=O)sc2c1CCCC2 | -1.71% (inactive) |
| CCn1c(O)c(N=Nc2cccc(S(=O)(=O)N3CCOCC3)c2)c(=O)n(CC)c1=S | 0.812% (inactive) |
| Cc1cc(=O)oc2cc(OCC(=O)N3CCN(Cc4ccc5c(c4)OCO5)CC3)ccc12 | 4.13% (inactive) |
| CC(Cc1ccccc1)NC(=O)NC(C)Cc1ccccc1 (stereo not drawn) | -8.14% (inactive) |
| CN(C)C1C(=O)C(C(N)=O)=C(O)C2(O)C(=O)C3=C(O)c4c(O)cccc4C(C)(O)C3C(O)C12 (stereo not drawn) | 1.03% (inactive) |
| O=c1c2ccccc2nc(/C=C\c2ccccc2[N+](=O)[O-])n1-c1ccccc1O | -4.88% (inactive) |
| CC(OC(=O)c1cn(C)c2ccccc12)C(=O)N1CCCC1 (stereo not drawn) | 1.34% (inactive) |
| COCCNC(=O)Cn1cc(/C=C2\C(=O)NC(=O)N(c3cccc(C)c3C)C2=O)c2ccccc21 | 0.685% (inactive) |
| Cc1cc(OCC(=O)OC(C)(C)C)c2c3c(c(=O)oc2c1)CCC3 | 4.26% (inactive) |
